We go through ten compounds from PubChem BioAssay (NCI).

The panel holds about 79,000 compounds, 15% with a hit somewhere; the sample as a whole holds those more often. A number with no mark means an inactive call. Activity calls are given as the source filed them. Rule as the data show it: active = growth inhibition above about 70%; inactive = the rest.

Assay [1] can be described thus: NCI Yeast Anticancer Drug Screen. Data for the rad50 strain (AID 155).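 Also: 0% = growth of vehicle-only cultures of the same strain.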 As to conditions: S. cerevisiae rad50 strain growth inhibition, active compounds read high. In short, it runs like this: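 A DNA repair-deficient yeast mutant serves as the test organism; compound-induced growth inhibition is calculated against vehicle-treated cells.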
Assay [2] in a line: NCI Yeast Anticancer Drug Screen. Data for the mec2-1 strain (AID 157). As to conditions: S. cerevisiae mec2-1 strain, active compounds read high. In short, it runs like this:
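Using mec2-1 yeast: add compound, measure growth, express inhibition versus vehicle-treated cultures.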

The nature of assay [3]: NCI Yeast Anticancer Drug Screen. Data for the sgs1 mgt1 strain (AID 161).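 Also: 0% = growth of cultures given vehicle only.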 As to conditions: S. cerevisiae sgs1 mgt1 strain, active compounds read high. In short, it runs like this: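 This yeast growth screen uses a strain with defined DNA-repair lesions; compound-treated growth is compared with vehicle-treated growth.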
Assay [4] can be described thus: NCI Yeast Anticancer Drug Screen. Data for the cln2 rad14 strain (AID 165).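 Also: 0% = growth equal to vehicle treated cultures.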 As to conditions: S. cerevisiae cln2 rad14 strain, active compounds read high. In short, it runs like this:
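Yeast strain cln2 rad14, bearing defects in cell cycle control and DNA repair, serves as the test system; values reflect growth inhibition compared with vehicle.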

A short description of assay [5]: NCI Yeast Anticancer Drug Screen. Data for the bub3 strain (AID 167). As to conditions: S. cerevisiae bub3 mutant strain, active compounds read high. In short, it runs like this: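 Inhibition values come from growth of compound-treated mutant yeast normalised to vehicle-treated controls.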
Assay [6] can be described thus: NCI Yeast Anticancer Drug Screen. Data for the mlh1 rad18 strain (AID 175). As to conditions: S. cerevisiae mlh1 rad18 strain growth inhibition, active compounds read high. In short, it runs like this:
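Steps: expose repair-defective yeast to compound; measure growth; express inhibition against vehicle-treated controls.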

[7] abbreviates: at 5.0 µM (retest, dose inferred, filed as 0.5).
Where [8] appears, read: at 50.0 µM (retest, dose inferred, filed as 5.0).

Take `CCOc1ccc(C(=O)CCN2CCOCC2)cc1`: the growth inhibition in assay [1] (setting [7]) is 8%; in assay [1] (setting [8]), 40%; in assay [1] (at 50.0 µM), 77.5% (active); in assay [2] (setting [7]), 14%; in assay [2] (setting [8]) it was 27%; in assay [2] (at 50.0 µM), 42.1%. Moreover, the growth inhibition in assay [3] (setting [7]) is 20%; in assay [3] (setting [8]), 53%; in assay [3] (at 50.0 µM) it was 57%; in assay [4] (setting [7]), 15%; in assay [4] (setting [8]), 59%; in assay [4] (at 50.0 µM), 52.9%. Besides, the growth inhibition in assay [5] (setting [7]) was 14%; in assay [5] (setting [8]) it was 46%; in assay [5] (at 50.0 µM), 46%; in assay [6] (setting [7]) it was 6%; in assay [6] (setting [8]), 35%; in assay [6] (at 50.0 µM), 55.3%.

With `OC(c1cc(-c2ccc(Cl)c(Cl)c2)nc2ccccc12)C1CCCCN1` (stereo not given), the growth inhibition in assay [1] (setting [7]) is 95% (active); in assay [1] (setting [8]), 70% (active); in assay [1] (at 50.0 µM) it was 38.2%; in assay [2] (setting [7]), 100% (active); in assay [2] (setting [8]), 12%; in assay [2] (at 50.0 µM), 32.8%. Moreover, the growth inhibition in assay [3] (setting [7]) is 84% (active); in assay [3] (setting [8]), 77% (active); in assay [3] (at 50.0 µM), 9.85%; in assay [4] (setting [7]), 99% (active); in assay [4] (setting [8]) it was 29%; in assay [4] (at 50.0 µM), -14.2%. Besides, the growth inhibition in assay [5] (setting [7]) is 99% (active); in assay [5] (setting [8]), 61%; in assay [5] (at 50.0 µM), 66.3%; in assay [6] (setting [7]), 99% (active); in assay [6] (setting [8]), 92% (active); in assay [6] (at 50.0 µM), 88.5% (active).

With `COc1ccc(C=C(C(=O)c2ccccc2)C(=O)c2ccccc2)cc1`, the growth inhibition in assay [1] (setting [7]) was 12%; in assay [1] (setting [8]), 95% (active); in assay [1] (at 50.0 µM), 91.3% (active); in assay [2] (setting [7]) it was -7%; in assay [2] (setting [8]), 96% (active); in assay [2] (at 50.0 µM), 92.3% (active). Moreover, the growth inhibition is -6% in assay [3] (setting [7]); 94% (active) in assay [3] (setting [8]); 91.3% (active) in assay [3] (at 50.0 µM); 14% in assay [4] (setting [7]); 95% (active) in assay [4] (setting [8]); 88.5% (active) in assay [4] (at 50.0 µM). Further, the growth inhibition in assay [5] (setting [7]) is 16%; in assay [5] (setting [8]), 98% (active); in assay [5] (at 50.0 µM), 92% (active); in assay [6] (setting [7]), -12%; in assay [6] (setting [8]) it was 98% (active); in assay [6] (at 50.0 µM), 90.8% (active).

Take `C=C(Br)CN(CC(=C)Br)C(C)=O`: the growth inhibition was 17% in assay [1] (setting [7]); 21% in assay [1] (setting [8]); -11.7% in assay [1] (at 50.0 µM); 17% in assay [2] (setting [7]); 14% in assay [2] (setting [8]); -11.1% in assay [2] (at 50.0 µM). The growth inhibition was 25% in assay [3] (setting [7]); 16% in assay [3] (setting [8]); -2.5% in assay [3] (at 50.0 µM); 15% in assay [4] (setting [7]); 24% in assay [4] (setting [8]); -45.4% in assay [4] (at 50.0 µM). In addition, the growth inhibition is 14% in assay [5] (setting [7]); 10% in assay [5] (setting [8]); -1.4% in assay [5] (at 50.0 µM); 22% in assay [6] (setting [7]); 21% in assay [6] (setting [8]); -53.9% in assay [6] (at 50.0 µM).

Consider `CCC(C)(C)c1cc(Br)c(NS(=O)(=O)c2ccc(NC(C)=O)cc2)c(Br)c1`, for which the growth inhibition is 5% in assay [1] (setting [7]); 80% (active) in assay [1] (setting [8]); -6.75% in assay [1] (at 50.0 µM); 13% in assay [2] (setting [7]); 65% in assay [2] (setting [8]); 8.05% in assay [2] (at 50.0 µM). Moreover, the growth inhibition was -9% in assay [3] (setting [7]); 35% in assay [3] (setting [8]); -0.45% in assay [3] (at 50.0 µM); 9% in assay [4] (setting [7]); 78% (active) in assay [4] (setting [8]); 6.85% in assay [4] (at 50.0 µM). In addition, the growth inhibition is -3% in assay [5] (setting [7]); 62% in assay [5] (setting [8]); 6.5% in assay [5] (at 50.0 µM); 8% in assay [6] (setting [7]); 42% in assay [6] (setting [8]); 20.5% in assay [6] (at 50.0 µM).

As for `C[n+]1cccc2c1-c1ccccc1C2=O`, the growth inhibition in assay [1] (setting [7]) is 6%; in assay [1] (setting [8]) it was 22%; in assay [1] (at 50.0 µM), -2.25%; in assay [2] (setting [7]), -1%; in assay [2] (setting [8]), 22%; in assay [2] (at 50.0 µM) it was 1.6%. In addition, the growth inhibition was 3% in assay [3] (setting [7]); 8% in assay [3] (setting [8]); 8.15% in assay [3] (at 50.0 µM); -3% in assay [4] (setting [7]); 1% in assay [4] (setting [8]); 39.5% in assay [4] (at 50.0 µM). Also, the growth inhibition was -2% in assay [5] (setting [7]); 9% in assay [5] (setting [8]); 11.1% in assay [5] (at 50.0 µM); 2% in assay [6] (setting [7]); 28% in assay [6] (setting [8]); 16.1% in assay [6] (at 50.0 µM).

For the compound `O=[N+]([O-])c1ccc(Sc2ccc([N+](=O)[O-])o2)o1`, the growth inhibition in assay [1] (setting [7]) is 93% (active); in assay [1] (setting [8]), 99% (active); in assay [1] (at 50.0 µM), 99.2% (active); in assay [2] (setting [7]), 94% (active); in assay [2] (setting [8]), 100% (active); in assay [2] (at 50.0 µM), 99.5% (active). In addition, the growth inhibition is 97% (active) in assay [3] (setting [7]); 100% (active) in assay [3] (setting [8]); 99.4% (active) in assay [3] (at 50.0 µM); 71% (active) in assay [4] (setting [7]); 99% (active) in assay [4] (setting [8]); 99.2% (active) in assay [4] (at 50.0 µM). Also, the growth inhibition was 96% (active) in assay [5] (setting [7]); 99% (active) in assay [5] (setting [8]); 99.5% (active) in assay [5] (at 50.0 µM); 98% (active) in assay [6] (setting [7]); 99% (active) in assay [6] (setting [8]); 99.1% (active) in assay [6] (at 50.0 µM).

Regarding `CCOC(=O)OCCSCCOC(=O)OCC`, the growth inhibition in assay [1] (setting [7]) is -14%; in assay [1] (setting [8]), 19%; in assay [1] (at 50.0 µM), -4.35%; in assay [2] (setting [7]), -12%; in assay [2] (setting [8]), 36%; in assay [2] (at 50.0 µM), 17.6%. The growth inhibition was -5% in assay [3] (setting [7]); 8% in assay [3] (setting [8]); 14.2% in assay [3] (at 50.0 µM); 15% in assay [4] (setting [7]); -6% in assay [4] (setting [8]); 13.8% in assay [4] (at 50.0 µM). The growth inhibition in assay [5] (setting [7]) is -9%; in assay [5] (setting [8]), 18%; in assay [5] (at 50.0 µM), 19%; in assay [6] (setting [7]), 0%; in assay [6] (setting [8]), 47%; in assay [6] (at 50.0 µM) it was -9.65%.

Turning to `O=P(OCCCl)(OCCCl)C(Nc1cccc2ccccc12)c1ccccc1` (stereo not given), the growth inhibition in assay [1] (setting [7]) was 7%; in assay [1] (setting [8]), 86% (active); in assay [1] (at 50.0 µM) it was 91% (active); in assay [2] (setting [7]), -8%; in assay [2] (setting [8]), 72% (active); in assay [2] (at 50.0 µM), 91.4% (active). Moreover, the growth inhibition in assay [3] (setting [7]) is 5%; in assay [3] (setting [8]), 86% (active); in assay [3] (at 50.0 µM), 88.5% (active); in assay [4] (setting [7]) it was -1%; in assay [4] (setting [8]) it was 86% (active); in assay [4] (at 50.0 µM), 87.5% (active). Besides, the growth inhibition in assay [5] (setting [7]) was 1%; in assay [5] (setting [8]), 87% (active); in assay [5] (at 50.0 µM) it was 86.7% (active); in assay [6] (setting [7]), 4%; in assay [6] (setting [8]), 84% (active); in assay [6] (at 50.0 µM), 90.2% (active).

As for `S=c1[nH]nc(SCc2ccc(Cl)c(Cl)c2)c2[nH]cnc12`, the growth inhibition was -4% in assay [1] (setting [7]); -13% in assay [1] (setting [8]); 1.45% in assay [1] (at 50.0 µM); -11% in assay [2] (setting [7]); -2% in assay [2] (setting [8]); 9.2% in assay [2] (at 50.0 µM). For the same compound, the growth inhibition in assay [3] (setting [7]) is -14%; in assay [3] (setting [8]) it was -14%; in assay [3] (at 50.0 µM), 21.2%; in assay [4] (setting [7]), -10%; in assay [4] (setting [8]), -16%; in assay [4] (at 50.0 µM), 28.8%. Also, the growth inhibition was -8% in assay [5] (setting [7]); -8% in assay [5] (setting [8]); 9.25% in assay [5] (at 50.0 µM); -21% in assay [6] (setting [7]); -16% in assay [6] (setting [8]); 5.2% in assay [6] (at 50.0 µM).
